In paper doi:10.1101/2023.07.10.548322:

biological target: alpha-synuclein (aSyn) WT (human, UniProt P37840 1-140); assay: RNA Bind-n-Seq; conditions: ssRNA

Binding signal, 54.6 enrichment score:
UGUGGGCGGGAG
AGGGGGAUGUGG
AAGGGGCGGAGG

Binding signal, 60.2 enrichment score:
GGGAUGUGUGGG

Binding signal, 46.4 enrichment score:
AGUUGGUGGUGG
GGGGGAUGUGGU
GGAGGUGGUGGA
GGGAGCGGGGGA
UGGGGUGGGAGU

Binding signal, 41.1 enrichment score:
GGGGUGAGGUGU
GGUGGAUGAGGG
UGGGGGAUGGAG
GUGGGUGUGGUA
GAGGGGCUGGCG

Binding signal, 49.1 enrichment score:
GGGGAGUGGAUG
AGUGCGGGGGGG
GCGGGGUUAGGG
AGUGGGUGUGGA
GGCGGGCGGAGG
GUGGAUGGCGGG
GGCGAAGGGAGG
GGGGGGGGGGUG

Binding signal, 65.9 enrichment score:
GGUGGGUUUGGG

Binding signal, 57.4 enrichment score:
GAGGAGGGUGGG
GGGGGGAUUGGG

Binding signal, 43.8 enrichment score:
GGAAUGGGGUGG
GGAGGUAGGGAG
GGGAAGGUUGUG
GGGUGGGUUUGG
CGGGUGGGAUGG
AGGGGUUUUGGG
GGGUGUUGGUUG
GCGGGCAGGUGG
GGGUGGGCGGAU
